Test results: PubChem BioAssay (EPA / NIEHS)
Activity calls are given as the source filed them. Rule for the calls: active = hit-call score of the fitted dose curve at least 0.9, where 1 is the maximum; inactive = score below 0.9.

How the values were obtained:
TTR (gene 7276) = assay: CCTE_GLTED_hTTR_0.125uM: CCTE's human Transthyretin (hTTR) Inhibition Assay, with 0.125uM TTR, Great Lakes Toxicology and Ecology Division (GLTED) Lab (AID 2284431);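 note: hits lower the fluorescence signal relative to DMSO baseline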
Procedure, shortened: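 Cell-free displacement of the fluorescent probe ANSA from human TTR (0.125uM) after 2 h incubation with test chemical. Fluorescence read at 380 nm excitation/475 nm emission; loss of signal fitted relative to DMSO baseline.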

[1] = CCTE_Padilla_ZF_Score.General: CCTE's 144 Hour Post-fertilization zebrafish Assay Score for General Malformation, Padilla Lab (AID 2284411)
Procedure, shortened: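 Malformation, death and hatching were scored at 6 dpf by two blinded observers under a stereo microscope. Embryos were dosed singly from 6-8 hpf in sealed plates of 10% Hanks' at 26C and rinsed on 5 dpf; DMSO baseline.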

[2] = CCTE_Padilla_ZF_Score.Edema: CCTE's 144 Hour Post-fertilization zebrafish Assay Score for Edema Malformation, Padilla Lab (AID 2284406)
Method: (§1) CCTE_Padilla_ZF_Phenotype_Score is a whole embryo, multiplexed assay using zebrafish ova exposed for 144 hours post fertilization on a 96-well plate.CCTE_Padilla_ZF_Score.Edema is one of one assay component(s) measured or calculated from the CCTE_Padilla_ZF_Phenotype_Score assay. It is designed to make measurements of zebrafish development as detected with brightfield microscopy of developing zebrafish embryos.Data from the assay component CCTE_Padilla_ZF_Score.Edema was analyzed into 1 assay endpoints. This assay endpoint, CCTE_Padilla_ZF_Score.Edema, was analyzed in the positive analysis fitting direction relative to DMSO as the negative control and baseline of activity. Using a type of viability reporter, gain-of-signal activity can be used to understand changes in developmentals as they relate to the whole embryo. To generalize the intended target to other relatable targets, this assay endpoint is annotated to the zebrafish development intended target family, where the subfamily is embryonic edema.
(§2) Zebrafish husbandry: Wild type adult zebrafish (Danio rerio; undefined outbred stock obtained from Aquatic Research Organisms, Hampton, NH, 03842) were housed in an AAALAC-approved animal facility at 28C with a 14:10 h light: dark cycle (lights on at 08:30 h). Adult fish (2-3 females per male; density = 15-20 adults per tank) were kept in one of several 9-liter (L) flow-through colony tanks (Aquaneering Inc., San Diego, CA). All adults in a colony tank were placed in a 2 L (static) breeding tank (Aquatic Habitats, Apopka, FL) one hour prior to light onset. Typically, adults from two to three colony tanks were mated on the same day. Two hours after light onset the adults were returned to the colony tank. All embryos were gathered from each breeder tank, pooled, and placed in a 28C water bath for 2 h, followed by two washes with 0.06% bleach (v/v) in 10% Hanks' Balanced Salt Solution (13.7 mM NaCl 0.54 mM KCl, 25 uM Na2HPO4, 130 uM CaCl2 100 um MgSO4 and 420 um NaHCO3,), hereafter referred to as Hanks' solution, for 5 min in order to remove any residual bacteria or fungi. […]

[3] = CCTE_Padilla_ZF_Score.Spine: CCTE's 144 Hour Post-fertilization zebrafish Assay Score for Spine Malformation, Padilla Lab (AID 2284407)
Method: as §1, with “plate.CCTE_Padilla_ZF_Score.Spine” for “plate.CCTE_Padilla_ZF_Score.Edema”, “CCTE_Padilla_ZF_Score.Spine” for “CCTE_Padilla_ZF_Score.Edema”, “CCTE_Padilla_ZF_Score.Spine,” for “CCTE_Padilla_ZF_Score.Edema,”, “body axis morphogenesis.” for “embryonic edema.”
as §2, with “tank.” for “tank. All embryos were gathered from each breeder tank, pooled, and placed in a 28C water bath for 2 h, followed by two washes with 0.06% bleach (v/v) in 10% Hanks' Balanced Salt Solution (13.7 mM NaCl 0.54 mM KCl, 25 uM Na2HPO4, 130 uM CaCl2 100 um MgSO4 and 420 um NaHCO3,), hereafter referred to as Hanks' solution, for 5 min in order to remove any residual bacteria or fungi.”

[4] = CCTE_Padilla_ZF_Score.Swim_bladder: CCTE's 144 Hour Post-fertilization zebrafish Assay Score for Swim Bladder Malformation, Padilla Lab (AID 2284408)
Procedure, shortened: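 Swim bladder inflation scored at 6 dpf by two blinded observers under a stereo microscope. Exposure ran from 6–8 hpf in sealed wells of 10% Hanks' at 26C, with rinsing at 5 dpf; DMSO served as baseline.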

[5] = CCTE_Padilla_ZF_Score.Position: CCTE's 144 Hour Post-fertilization zebrafish Assay Score for Position, Padilla Lab (AID 2284409)
Procedure, shortened: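 Wild-type zebrafish embryos (with chorions) exposed singly from 6–8 hpf in sealed wells of Hanks' solution at 26C, rinsed at 5 dpf. At 6 dpf, blinded assessors scored abnormal water-column position by brightfield stereomicroscopy, relative to DMSO.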

[6] = CCTE_Padilla_ZF_Score.Living: CCTE's 144 Hour Post-fertilization zebrafish Assay Score for Viability, Padilla Lab (AID 2284410);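 note: larval death at 6 dpf judged by absent heartbeat or coagulation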
Method: as §1, with “plate.CCTE_Padilla_ZF_Score.Living” for “plate.CCTE_Padilla_ZF_Score.Edema”, “CCTE_Padilla_ZF_Score.Living” for “CCTE_Padilla_ZF_Score.Edema”, “CCTE_Padilla_ZF_Score.Living,” for “CCTE_Padilla_ZF_Score.Edema,”, “mortality.” for “edema.”
as §2, with “tank.” for “tank. All embryos were gathered from each breeder tank, pooled, and placed in a 28C water bath for 2 h, followed by two washes with 0.06% bleach (v/v) in 10% Hanks' Balanced Salt Solution (13.7 mM NaCl 0.54 mM KCl, 25 uM Na2HPO4, 130 uM CaCl2 100 um MgSO4 and 420 um NaHCO3,), hereafter referred to as Hanks' solution, for 5 min in order to remove any residual bacteria or fungi.”

[7] = CCTE_Padilla_ZF_Score.Tail: CCTE's 144 Hour Post-fertilization zebrafish Assay Score for Tail Malformation, Padilla Lab (AID 2284414)
Procedure, shortened: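 Tail malformations were scored at 6 dpf by two blinded assessors under a stereo microscope. Chorionated embryos had been exposed from 6-8 hpf in sealed wells of 10% Hanks' at 26 C, then rinsed free of chemical at 5 dpf.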

[8] = CCTE_Padilla_ZF_Score.Blood_pooling: CCTE's 144 Hour Post-fertilization zebrafish Assay Score for Blood Pooling, Padilla Lab (AID 2284415)
Procedure, shortened: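 Blood pooling was scored at 6 dpf under a stereo microscope by two blinded assessors, fitted upward against DMSO. Single embryos were dosed at 6–8 hpf in 10% Hanks', kept sealed at 26C (14:10 h cycle) and rinsed at 5 dpf.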

[9] = CCTE_Padilla_ZF_Score.Any: CCTE's 144 Hour Post-fertilization zebrafish Assay Score for Any Mortality or Malformation, Padilla Lab (AID 2284416)
Procedure, shortened: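 Wild-type zebrafish embryos with chorions, one per well in 10% Hanks' from 6–8 hpf, dosed in sealed plates at 26 C, 14:10 h light:dark; rinsed at 5 dpf; blinded scoring at 6 dpf for death or malformation, versus DMSO.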

**Q.** For `COC(=O)c1c(C)cc(O)c(C)c1O`, which AC50 (TTR (gene 7276)) is on record?
**A.** 1.29 µM (active)

**Q.** With `c1ccc2c(c1)ccc1cc3c(ccc4ccccc43)cc12` as the compound, how does the outcome [1] read?
**A.** inactive

**Q.** Which results are given for `FC(F)=C(F)OC(F)(F)C(F)(F)C(F)(F)F`?
**A.** outcome [2]: inactive; outcome [3]: inactive; outcome [4]: inactive; outcome [5]: inactive; outcome [6]: inactive; outcome [1]: inactive; outcome [7]: inactive; outcome [8]: inactive; outcome [9]: inactive

**Q.** Which AC50 (TTR (gene 7276)) does the source give for `O=c1cc(-c2ccccc2)oc2ccccc12` here?
**A.** 10.8 µM (active)

**Q.** Which AC50 (TTR (gene 7276)) does the source give for `CCCCCCCCCCOS(=O)(=O)O` here?
**A.** 3.68 µM (active)

**Q.** With `S=C(NC1CCCCC1)NC1CCCCC1` as the compound, how does the AC50 [1] read?
**A.** 25.5 µM (active)

**Q.** Which results are given for `CCOC(F)(F)C(F)(F)C(F)(F)C(F)(F)F`?
**A.** outcome [2]: inactive; outcome [3]: inactive; outcome [4]: inactive; outcome [5]: inactive; outcome [6]: inactive; outcome [1]: inactive; outcome [7]: inactive; outcome [8]: inactive; outcome [9]: inactive

**Q.** Which AC50 (TTR (gene 7276)) does the source give for `Oc1ccc(Cl)cc1Cc1cc(Cl)ccc1O` here?
**A.** 0.129 µM (active)

**Q.** Which AC50 (TTR (gene 7276)) does the source give for `CCCCCCCCCCCCCOP(=O)(O)O` here?
**A.** 0.78 µM (active)

**Q.** For `CCCCCCCCc1ccc(Nc2ccc(CCCCCCCC)cc2)cc1`, which outcome [1] is on record?
**A.** inactive

**Q.** For `CN(C)c1ccc(N=Nc2ccccc2C(=O)O)cc1`, which AC50 (TTR (gene 7276)) is on record?
**A.** 8.96 µM (active)

**Q.** Which outcome [2] does the source give for `CC=CC(F)(F)C(F)(F)C(F)(F)F` here?
**A.** inactive

**Q.** What about the outcome [3] of the same compound?
**A.** inactive

**Q.** What about the outcome [4] of the same compound?
**A.** inactive

**Q.** And the outcome [5]?
**A.** inactive

**Q.** What about the outcome [6] of the same compound?
**A.** inactive

**Q.** And the outcome [1]?
**A.** inactive

**Q.** And the outcome [7]?
**A.** inactive

**Q.** And the outcome [8]?
**A.** inactive

**Q.** What about the outcome [9] of the same compound?
**A.** inactive

**Q.** With `C=CCOCC(O)CCl` (centres undefined) as the compound, how does the outcome [1] read?
**A.** inactive

**Q.** With `C#CC1(O)CC[C@H]2[C@@H]3CCC4=CCCC[C@@H]4[C@H]3CC[C@@]21C` (some centres undefined) as the compound, how does the AC50 [1] read?
**A.** 2.31 µM (active)

**Q.** Which outcome [1] does the source give for `CCCCCCCCCCc1ccccc1` here?
**A.** inactive

**Q.** With `CCCCC/C=C\C/C=C\CCCCCCCC(=O)OC` as the compound, how does the outcome [1] read?
**A.** inactive

**Q.** What about the AC50 (TTR (gene 7276)) of the same compound?
**A.** 9.84 µM (active)

**Q.** With `O=Nc1ccc(O)cc1` as the compound, how does the outcome [1] read?
**A.** inactive

**Q.** Which outcome [1] does the source give for `CCCCCCCCCCCCCCCC[N+](C)(C)CC` here?
**A.** inactive

**Q.** With `CC1=NN(c2cc(S(=O)(=O)O)ccc2Cl)C(=O)C1N=Nc1ccccc1` (centres undefined) as the compound, how does the AC50 (TTR (gene 7276)) read?
**A.** 5.76 µM (active)

**Q.** Which AC50 (TTR (gene 7276)) does the source give for `CCCCCCCC/C=C\CCCCCCCC(=O)O` here?
**A.** 3.32 µM (active)

**Q.** For `COCc1c(C(C)C)nc(C(C)C)c(/C=C/[C@@H](O)C[C@@H](O)CC(=O)O)c1-c1ccc(F)cc1`, which outcome [1] is on record?
**A.** inactive

**Q.** For `O=S1(=O)OC(c2ccc(O)cc2)(c2ccc(O)cc2)c2ccccc21`, which AC50 (TTR (gene 7276)) is on record?
**A.** 3.34 µM (active)

**Q.** With `CCCCC(CC)CCC(CC(C)C)OS(=O)(=O)O` (centres undefined) as the compound, how does the AC50 (TTR (gene 7276)) read?
**A.** 0.382 µM (active)

**Q.** With `CCCCC(CC)COC(=O)c1ccccc1O` (centres undefined) as the compound, how does the outcome [1] read?
**A.** inactive
